Rows were chosen to be rich in hits. Some 6.2% of all compounds tested hit in one or more screens of this group.
MARV entry inh: inhibitors of Marburg virus binding or cell entry. 300,000 compounds, 1.8% hits. Potency, µM (titrated, usually from 37.8 µM), usual class: inhibitors. Marburg virus pseudotyped entry inhibition, cell reporter. AID 540276; calls by dose curve; tested in HEK293 cells
LASV entry inh: Lassa virus entry inhibition. Lassa virus pseudotype entry inhibition, cell reporter. Potency, µM (top dose mostly 37.9 µM), most hits filed as inhibitors. 300,000 compounds, 1.2% hits. AID 540256; calls by dose curve; tested in HEK293 cells; also: nearly all actives have a fitted effect of over 50% in size
HCMV inh: human cytomegalovirus inhibition. HFF cells, HCMV-luciferase reporter, 72 h; hits give low values. activity change, negative = inhibition, % at 57.5 µM. 410,000 compounds, 4.5% hits. AID 1259415; in the data active = activity change below about -60%; inconclusive = no clear call, values can overlap the other calls; inactive = above about -39%
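Cell-based, HFFs, 1000 cells/well, 16 h 37C; cpds in DMSO + HCMV-luc, MOI 1 PFU/cell; 72 h 37C; OneGlo luminescence after 5 min RT; norm. to buffer vs Salinomycin 10uM.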
FMDV antiviral: blocks foot and mouth disease virus | Potency, µM (top dose mostly 57.9 µM), hits mostly inhibitors | FMDV antiviral cell-based qHTS | 410,000 compounds, 1.2% hits; calls by dose curve; tested in HEK293T cells; also: read-out not given here; nearly all actives have a fitted effect of over 45% in size
A number is an active result; i = inactive; ? = inconclusive; nt = no result given.

SMILES	MARV entry inh	LASV entry inh	HCMV inh	FMDV antiviral
CCOC(=O)N1CCN(C(C(=O)NC2CCCC2)c2cccc(OC)c2OC)CC1 (stereo unspecified)	nt	nt	i	i
N#Cc1ccc(NC(=O)CCc2ccc(S(=O)(=O)N3CCOCC3)cc2)cc1	i	i	i	28µM
CCCn1c(=O)c2sccc2n2c(CCCC(=O)Nc3ccc(Oc4ccc(Cl)cc4)cc3)nnc12	i	?	?	?
CCOC(=O)N1CCN(c2ncc3c(n2)CC(c2ccc(Cl)cc2)CC3=O)CC1 (stereo unspecified)	i	?	-103	?
O=S(=O)(c1ccc(-c2csc(=Nc3ccc(F)cc3)n2CCCCCCO)cc1)N1CCCC1	?	?	-101	25µM
CC(=O)N1c2c(cc(Br)cc2S(=O)(=O)NCc2ccccc2Cl)CC1C (stereo unspecified)	i	i	i	i
CCCCC(CC)CNC(=O)CCCc1nnc2n(CCC)c(=O)c3sccc3n12 (stereo unspecified)	?	?	i	?
Cc1cc(C(=O)CSc2cccc[n+]2[O-])c(C)n1-c1ccc(OC(F)F)cc1	nt	nt	-72.6	i
CC(C)C(=O)Nc1nc2cc3c(cc2s1)OCO3	nt	nt	i	i
Cc1ccc(NC(=O)C2CCCN(C(=O)c3ccc(Cl)cc3)C2)cc1S(=O)(=O)N1CCOCC1 (stereo unspecified)	?	?	-72.4	?
O=C1CCCCC1c1cccc2ccccc12 (stereo unspecified)	?	i	i	i
Cc1ccc(C(=O)Nc2ccc3c(c2)OCCO3)c(C)c1	1.26µM	?	?	?
COc1cc(OC)c(N(C)S(=O)(=O)c2cccc(C(=O)Nc3nccs3)c2)cc1Cl	8.9µM	?	?	?
Clc1ccc(-c2csc3ncnc(N4CCc5ccccc5C4)c23)cc1	i	i	i	?
O=C1CC(Sc2nnnn2-c2ccccc2)C(=O)N1c1cccc(Cl)c1 (stereo unspecified)	?	?	-62	i
CC(=O)N1CCN(c2ccc(S(=O)(=O)NCCN(C(C)C)C(C)C)cc2[N+](=O)[O-])CC1	i	i	i	i
O=C(N/N=C(\Cc1ncc[nH]1)c1ccccc1)c1ccncc1	?	?	-91	i
Cc1cc(C)c(S(=O)(=O)ON2C(=O)c3ccccc3C2=O)cc1C	?	i	-81.3	25.1µM
COC(=O)N1C(c2ccccc2)=Cc2ccccc2C1CC(C)=O (stereo unspecified)	i	nt	nt	nt
Cc1ccccc1C=O	nt	nt	i	i
COc1cc(OC)c(N(C)S(=O)(=O)c2cccc(C(=O)OCC(=O)c3c[nH]c4ccccc34)c2)cc1Cl	?	?	?	8.9µM
COc1ccc(/C=C2\SC(=O)NC2=S)cc1OC	?	i	i	i
COc1ccc2c3c1OC1C(=O)CC[C@@]4(O)[C@@H](C2)N(C)CC[C@]314 (stereo partly specified)	nt	nt	-80.1	?
COc1cccc(CNC(=O)c2c(OC)cc(=O)n3c2CCN(C(=O)c2ccccc2Cl)CC3)c1	nt	nt	nt	i
C=CCN=c1scc(C)n1/N=C/c1ccc(O)c(O)c1	nt	nt	-97	i
SMILES	MARV entry inh	LASV entry inh	HCMV inh	FMDV antiviral
COc1cc(C(=O)CC2(O)C(=O)N(Cc3ccccc3Cl)c3ccccc32)cc(OC)c1OC (stereo unspecified)	i	?	-70.7	i
O=c1oc(-c2ccccc2[N+](=O)[O-])nc2ccccc12	i	i	i	i
Cc1ccccc1-c1cncnc1Nc1ccc(F)cc1	nt	nt	nt	i
c1ccc(Nc2ccccn2)cc1	i	i	i	i
CCc1cccc(NC(=O)c2cc3c(=O)[nH]c4ccccc4c3n2C)c1	i	i	-66.0	?
Cc1ccc(-c2cc(C(=O)N3CCCC3)no2)cc1	?	?	i	nt
CCn1c(-c2ccccc2F)nc2cc(NC(C)=O)cc(C(=O)NCc3ncc(C)[nH]3)c21	nt	nt	nt	i
Cc1cc(NC(=O)c2ccc3c(c2)OCO3)ccc1NC(=O)c1ccccc1	?	i	i	7.94e-05µM
Fc1ccc(C(CCNCc2cccs2)c2ccco2)cc1 (stereo unspecified)	7.94µM	i	i	i
COC(=O)C1=C(C)N(Cc2ccc(C)cc2)C(=O)/C1=C\c1cc(OC)c(OC)c(OC)c1	?	?	i	20µM
CCOC(=O)CSc1nc2cc(OC)c(OC)cc2c2nc(-c3ccccc3)nn12	i	i	i	i
Cc1cc2c(cc1C)CSC(c1c(O)ccc3ccccc13)SC2	?	?	-74.2	?
O=c1c2cc(Br)ccc2[nH]c(=S)n1Cc1ccccc1	i	?	-62.8	i
C=CCn1c(SCC(=O)Nc2cccnc2Cl)nnc1-c1ccccc1F	i	?	-65.4	?
CC(C)(C)OC(=O)[C@H](Cc1ccccc1)NC(=O)c1nc[nH]c1C(=O)N[C@@H](CCCCN)C(=O)OC(C)(C)C	nt	nt	-68	i

Screens as filed in PubChem BioAssay.
